# Most compounds without a hit are left out; they make up all but 4.1% or so of the library.
# Pyk2 oligo antag: antagonists of human Pyk2 oligomerization; Q14289; Q293 cells, Pyk2 FERM NanoBiT luminescence; active compounds read low; z-score (the deposit names both 25 µM and 10 µM); hit rate 0.83% among 99,000; AID 1347419;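 active = Z-score of -3 or lower, scaled per plate to the spread of control and sample wells; inactive = z-score above -3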;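 note: negative z-score means lost luminescence so less FERM oligomerization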
# CD11b adhes inh: blocks human CD11b/CD18 adhesion to fibrinogen; inhibition, % at 10 µM; hit rate 0.54% among 93,000; K562 CD11b/CD18 adhesion to fibrinogen, ATPlite luminescence; Mn2+ added to activate the integrin;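 active = primary inhibition of 50% or more at 10 µM, then 40% or more on retest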
# Target sequence (P05107 whole entry, looked up, other chains not shown): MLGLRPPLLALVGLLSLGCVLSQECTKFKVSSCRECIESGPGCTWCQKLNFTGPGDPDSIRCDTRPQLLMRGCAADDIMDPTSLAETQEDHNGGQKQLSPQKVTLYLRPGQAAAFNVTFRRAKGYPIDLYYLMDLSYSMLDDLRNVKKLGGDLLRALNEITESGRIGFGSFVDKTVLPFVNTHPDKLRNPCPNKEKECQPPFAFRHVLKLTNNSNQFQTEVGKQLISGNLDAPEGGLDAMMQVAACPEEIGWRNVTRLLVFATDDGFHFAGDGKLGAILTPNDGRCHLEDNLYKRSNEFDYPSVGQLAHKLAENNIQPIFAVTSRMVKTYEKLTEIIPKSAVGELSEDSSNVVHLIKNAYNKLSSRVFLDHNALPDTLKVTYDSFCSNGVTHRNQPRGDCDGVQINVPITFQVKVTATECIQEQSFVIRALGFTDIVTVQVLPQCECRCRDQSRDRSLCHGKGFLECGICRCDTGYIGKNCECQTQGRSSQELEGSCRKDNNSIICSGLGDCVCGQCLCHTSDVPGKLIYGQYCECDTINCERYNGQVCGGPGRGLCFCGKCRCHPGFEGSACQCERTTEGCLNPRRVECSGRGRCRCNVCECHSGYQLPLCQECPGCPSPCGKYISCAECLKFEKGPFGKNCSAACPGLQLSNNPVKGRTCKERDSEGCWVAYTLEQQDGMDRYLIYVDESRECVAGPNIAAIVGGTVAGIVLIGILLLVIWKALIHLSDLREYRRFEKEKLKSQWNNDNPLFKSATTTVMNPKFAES
# MRP resist rev: compounds reversing MRP-mediated drug resistance | H69AR cells + 2 uM doxorubicin, CellTiter-Glo, 72 h | differential viability (reversal), % at 10 µM | hit rate 0.04% among 85,000 | AID 602;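 active = viability drop by adding the cancer drug above about 55%, with treated viability meeting a 40% cutoff, limit read from the data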;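 note: viability without doxorubicin minus viability with 2 µM doxorubicin for each compound; larger differential means the compound sensitizes cells more to doxorubicin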
# CD11b adhes enh: CD11b/CD18-fibrinogen binding enhancement. hit rate 0.07% among 93,000. activation, % at 10 µM. P05107+P11215. K562 CD11b/CD18 adhesion to fibrinogen, ATPlite luminescence;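 active = 10 µM primary screen giving 50% or more activity, confirmed by 40% or more on retest at that dose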
# MRP-1 activ: activators of MRP-1; hit rate 0.61% among 140,000; H69AR cells + doxorubicin, viability rescue, CellTiter-Glo; viability increase, % at 10 µM;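 active = viability gain under doxorubicin at or above a set limit, the compound median plus 3 SD, cut at about 4.7% in these data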;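 note: MRP-1 overexpressing cells given doxorubicin 25 µM after compound pretreatment; 18-22 h compound pretreatment then 72 h with doxorubicin before readout; 0% = doxorubicin-only wells and 100% = vehicle-treated cells without doxorubicin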
# Cav3 T inh: inhibitors of human Cav3.2 T-type calcium channel; O95180; Cav3.2-expressing cells, Fluo-4 calcium fluorescence FDSS; active compounds read low; B-score at 10 µM; hit rate 4% among 100,000;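 active = single-dose well whose peak fluorescence ratio is a statistical outlier from its plate by either plate-standardised score or position-corrected B-score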
# Starred values were filed as active, the others as inactive; nt = no result given.
SMILES,Pyk2 oligo antag,CD11b adhes inh,MRP resist rev,CD11b adhes enh,MRP-1 activ,Cav3 T inh
Cc1cccc(Cn2c(Cc3ccccc3)nc3ccccc32)c1,nt,-8.6,nt,-1.5,-3.1,nt
OC(COc1ccc(Cl)cc1)CN1CCCCC1 (stereo unspecified),0.12,1.4,1.3,-2.9,0.1,0.0494
N=c1scc(-c2ccccc2)n1/N=C/c1ccco1,nt,-1.9,nt,13.1,-2.6,nt
Cc1ccc(OCc2nnc(SCc3nc4ccccc4[nH]3)n2Cc2ccco2)cc1,-0.41,69.2,-5.2,-7.8,3.0,-8.45*
Cc1nnc(SCc2ccc(Cl)cc2)n1CC1CCCO1 (stereo unspecified),0.61,nt,-0.1,nt,-0.4,0.617
CCn1c(-c2ccccc2Cl)nn(CC(=O)NCCc2ccccc2)c1=S,nt,nt,nt,nt,0.4,nt
Cc1cc([N+](=O)[O-])c2[nH]c(C(=O)N/N=C/c3ccccc3C(=O)O)c(-c3ccccc3)c2c1,-3.03*,nt,nt,nt,-3.0,nt
CCCCn1c(SCC(=O)N2c3ccccc3Sc3ccccc32)nc2c1c(=O)n(C)c(=O)n2C,-2.59,nt,-31.2,nt,-6.7,-4.8*
O=C(CCCn1c(=S)[nH]c2cc3c(cc2c1=O)OCO3)N1CCN(c2ccccc2)CC1,-0.98,-10.7,-2.3,-0.1,2.4,-3
COc1ccc(Oc2c(-c3ccc(O)cc3O)n[nH]c2C)cc1,-2.1,1.0,7.2,-2.4,-0.3,-8.82*
O=c1oc2c3c4c(cc2c(C(F)(F)F)c1CCN1CCOCC1)CCCN4CCC3,-0.48,-23.1,8.7,4.4,-0.8,-6.62*
COc1ccc(NS(=O)(=O)c2cc(C)ccc2NC(=O)c2cc(C)oc2C)cc1,0.17,39.0,-35.6,-1.5,-4.0,-6.91*
COc1ccc(CCNC(=O)COc2ccc(S(=O)(=O)N3CCOCC3)cc2)cc1OC,-0.15,25.7,18.4,-3.6,-2.3,-4.33*
CCC1(c2ccccc2)NC(=O)N(Cc2ccc(C(=O)OC)cc2)C1=O (stereo unspecified),nt,19.4,nt,0.3,0.9,nt
COc1cc(C2Nc3cccc4cccc(c34)N2)cc(OC)c1O,-1.33,nt,-21.6,nt,6.5*,nt
CC1=C(C(=O)OCc2ccccc2)C(c2ccc(C)o2)C2=C(CCCC2=O)N1 (stereo unspecified),-0.49,2.8,19.1,0.5,0.1,-3.33
COc1cc(C#N)ccc1OCC(=O)c1ccc2c(c1)OCCO2,0.21,-14.4,0.9,0.3,-2.7,-0.26
CCN(C(=O)Cc1c(C(=O)O)[nH]c2ccccc12)c1cc(OC)ccc1OC,-0.59,40.3,nt,-0.4,-1.0,nt
COc1ccc(-n2c(Cc3cccn3C)nnc2SCC(=O)Nc2cccc(C)c2C)cc1,nt,-5.8,-6.4,5.3,-2.4,-4.03*
Nc1c(C(=O)C2CC2)sc2nc(-c3ccccc3)cc(C(F)(F)F)c12,1.38,nt,9.2,nt,-1.3,-6.19*
CS(=O)(=O)N(CC(N)=O)c1cccc(Br)c1,1.04,nt,32.0,nt,-0.2,0.327
CC(C)(C)C(=O)Nc1nc(C2CCCN2S(=O)(=O)c2ccc(Cl)cc2)cs1 (stereo unspecified),-0.66,3.4,-8.1,-1.8,-0.6,-3.99*
Cc1cc(Cl)c(S(=O)(=O)N2CCCCCC2)cc1OCC(=O)NC1CCCCC1,0.99,76.9*,-8.2,-4.7,-1.2,-4.22*
Cc1ccc(Oc2nnc(-c3cccs3)c3ccccc23)cc1C,nt,nt,nt,nt,3.1,nt
CCN(Cc1ccccc1)C(=O)CC1Oc2ccccc2NC1=O (stereo unspecified),nt,-10.2,7.9,0.7,0.2,-0.019
SMILES,Pyk2 oligo antag,CD11b adhes inh,MRP resist rev,CD11b adhes enh,MRP-1 activ,Cav3 T inh
Cc1ccccc1OCCNC(=O)c1ccccc1Sc1ccccc1C#N,-1.83,9.1,nt,6.0,-4.3,-5.52*
CC1=C(C(=O)Nc2ccccc2C)C(c2ccc(C)o2)N2C(=O)CSC2=N1 (stereo unspecified),1.71,-6.8,3.4,4.1,7.3*,-3.8
Brc1ccc(CSc2ncn[nH]2)cc1,1.27,-9.4,-2.8,7.1,4.9*,-1.22
COc1ccc(CC(=O)N2CC(C)CC(C)C2)cc1OC (stereo unspecified),0.39,0.6,15.8,0.0,-0.2,-0.49
O=C(N/N=C/c1cc(Cl)cc([N+](=O)[O-])c1O)NC12CC3CC(CC(C3)C1)C2,nt,nt,nt,nt,-2.3,nt
Cc1c(NC(=O)Cn2nc(C(=O)O)c3ccccc3c2=O)c(=O)n(-c2ccccc2)n1C,-4*,-9.3,0.1,-4.5,0.8,-0.378
Cc1ccc(S(=O)(=O)Nc2ccc(S(=O)(=O)Nc3ncccn3)cc2)cc1,1.01,9.9,0.8,0.5,-2.4,0.0174
CC1CC1C(=O)Nc1ccc(-c2ccccc2)cc1 (stereo unspecified),nt,nt,nt,nt,-0.5,nt
CC(C)c1nc(CN(C)C(=O)N[C@H](C(=O)N[C@@H](Cc2ccccc2)C[C@H](O)[C@H](Cc2ccccc2)NC(=O)OCc2cncs2)C(C)C)cs1,nt,nt,nt,nt,nt,-5.63*
Cc1c(NC(=O)c2nn(C)c(=O)c3ccccc23)c(=O)n(-c2ccccc2)n1C,0.05,nt,nt,nt,nt,nt
CCOC(=O)C1CCN(C(=O)/C=C/c2ccccc2OC)CC1,-0.3,-2.0,-9.6,-4.4,-0.1,0.214
CCOC(=O)c1cc2c(ccn2C)n1CC(=O)N1CCCC(C)C1 (stereo unspecified),0.83,nt,-4.2,nt,0.0,0.0823
NS(=O)(=O)c1ccc(NC(=O)COC(=O)c2cn(-c3ccccc3)nc2-c2ccc(F)cc2)cc1,nt,nt,nt,nt,-1.5,nt
COc1ccc(CNc2nc(NCc3ccc(OC)cc3)n(C(=O)c3ccccc3[N+](=O)[O-])n2)cc1,-1.06,nt,nt,nt,5.4*,-2.23
CCCOC(=O)c1c(NC(=O)CSc2nc(-c3ccco3)cc(C(F)(F)F)n2)sc(C(=O)OC)c1C,0.91,14.0,12.0,-1.4,0.7,-5.22*
CN1/C(=N\O)c2cccc3cccc1c23,-0.48,-1.1,16.7,-2.8,-1.5,-4.38*
O=C(CCn1c(=S)[nH]c2cc3c(cc2c1=O)OCO3)N1CCc2ccccc2C1,nt,-33.6,15.1,-0.6,-3.1,nt
O=C(N/N=C\c1cc(Cl)ccc1O)c1ccc(S(=O)(=O)N2CCCCC2)cc1,nt,-11.1,nt,63.3,2.6,nt
Cc1nn(C2CCS(=O)(=O)C2)c(Cl)c1/C=C/C(=O)OCC(=O)c1cc(C)n(-c2ccc(F)cc2)c1C (stereo unspecified),nt,nt,nt,nt,0.8,nt
COc1ccc(C(=O)OCC(=O)NCc2ccco2)cc1S(=O)(=O)N1CCN(c2cccc(Cl)c2)CC1,-1.04,28.2,nt,-3.2,-1.0,-7.41*
CCOc1ccc(S(=O)(=O)N2c3ccccc3CC2C)cc1 (stereo unspecified),-1.81,22.2,-29.1,0.0,-5.9,-3.57*
Cc1ccc(-c2nc(N/N=C/c3ccncc3)c3ccccc3n2)cc1,-2.35,103.4*,-23.9,-8.9,-1.4,0.00533

# High-throughput results from PubChem BioAssay.
